# The source made the active and inactive calls. Rule for the calls: active = hit-call score of the fitted dose curve at least 0.9, where 1 is the maximum; inactive = score below 0.9.
# Columns and labels:
# Conditions in all cases: mRNA level, 48 h; actives raise or lower the signal
# [1] = read-out: Cytochrome P450 (CYP2B6), CYP2B6 (gene 1555); test: LTEA_HepaRG_CYP2B6: Life Technologies and Expression Analysis (LTEA) Assay for Cytochrome P450 (CYP2B6) using HepaRG (AID 2283481)
# How it was run: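 HepaRG cells plated 48 h, switched to serum-free induction medium, then dosed 48 h (8 points, half-log from 100 uM, 0.5% DMSO). RNA isolated; CYP2B6 expression measured by qRT-PCR; gain or loss fitted relative to DMSO.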
# [2] = read-out: Cytochrome P450 2C19 (Homo sapiens) (UniProt P33261); test: LTEA_HepaRG_CYP2C19: Life Technologies and Expression Analysis (LTEA) Assay for CYP2C19 using HepaRG (AID 2283482)
# How it was run: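 Transcript levels of CYP2C19 were quantified by qRT-PCR after HepaRG cells were treated for 48 hours with test chemicals up to 100 uM (eight half-log concentrations, 0.5% DMSO vehicle). Gain or loss of signal was fitted relative to DMSO.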
# CYP2C8 (gene 1558) = test: LTEA_HepaRG_CYP2C8: Life Technologies and Expression Analysis (LTEA) Assay for CYP2C8 using HepaRG (AID 2283483)
# How it was run: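 This is a transcriptional endpoint in HepaRG cultures: 48 h exposure, highest concentration 100 uM. CYP2C8 mRNA is quantified by TaqMan qRT-PCR.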
# CYP2C9 (gene 1559) = test: LTEA_HepaRG_CYP2C9: Life Technologies and Expression Analysis (LTEA) Assay for CYP2C9 using HepaRG (AID 2283484)
# How it was run: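 Eight-point concentration-response (highest 100 uM, half-log dilutions) in HepaRG cells for 48 h; CYP2C9 expression by qRT-PCR normalized to ACTB, GAPDH, POLR2A. Bidirectional fit, DMSO baseline.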
# CYP2E1 (gene 1571) = test: LTEA_HepaRG_CYP2E1: Life Technologies and Expression Analysis (LTEA) Assay for CYP2E1 using HepaRG (AID 2283485)
# How it was run: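 Readout is qRT-PCR of CYP2E1 mRNA, normalized to three housekeeping genes and fitted bidirectionally against 0.5% DMSO. HepaRG cells were dosed 48 h at eight concentrations, highest 100 uM with half-log dilutions.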
# CYP4A11 (gene 1579) = test: LTEA_HepaRG_CYP4A11: Life Technologies and Expression Analysis (LTEA) Assay for CYP4A11 using HepaRG (AID 2283486)
# How it was run: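 HepaRG, 48 h chem exposure, 8 conc (100 uM top, half-log), 0.5% DMSO vehicle; qRT-PCR readout, housekeeping-gene normalized; bidirectional curve fit vs DMSO baseline.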
# [3] = read-out: Cytochrome P450 3A4 (Homo sapiens) (UniProt P08684); test: LTEA_HepaRG_CYP3A4: Life Technologies and Expression Analysis (LTEA) Assay for CYP3A4 using HepaRG (AID 2283487)
# How it was run: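 Differentiated HepaRG cells, plated 48 h, then dosed 48 h in serum-free induction medium with 0.5% DMSO, 8 half-log concentrations up to 100 uM, duplicate. CYP3A4 mRNA by qRT-PCR, normalized to ACTB/GAPDH/POLR2A; bidirectional fit versus DMSO.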
# [4] = read-out: DNA damage-inducible transcript 3 (DDIT3), DDIT3 (gene 1649); test: LTEA_HepaRG_DDIT3: Life Technologies and Expression Analysis (LTEA) Assay for DNA damage-inducible transcript 3 (DDIT3) using HepaRG (AID 2283488)
# How it was run: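 Cells are human HepaRG liver cells treated for 48 h with eight half-log concentrations up to 100 uM in 0.5% DMSO. Transcript levels come from qRT-PCR normalized to three housekeeping genes, with activity fitted in both directions relative to vehicle.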
# [5] = read-out: Pro-epidermal growth factor (Homo sapiens) (UniProt P01133); test: LTEA_HepaRG_EGF: Life Technologies and Expression Analysis (LTEA) Assay for Epidermal growth factor (EGF) using HepaRG (AID 2283489)
# How it was run: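 HepaRG, 48 h dosing, 100 uM top, half-log x8, 0.5% DMSO. Readout: TaqMan qRT-PCR (Fluidigm array), housekeeping-normalized. Gain or loss of signal fit vs DMSO.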
# [6] = read-out: Early growth response protein 1 (EGR1) transcription factor, EGR1 (gene 1958); test: LTEA_HepaRG_EGR1: Life Technologies and Expression Analysis (LTEA) Assay for Early growth response protein 1 (EGR1) transcription factor using HepaRG (AID 2283490)
# How it was run: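 EGR1 expression change in human HepaRG after 48 h chemical exposure, assessed by housekeeping-normalized qRT-PCR; concentration-response up to 100 uM, fitted in both directions against DMSO controls.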
# [7] = read-out: Ezrin (EZR), EZR (gene 7430); test: LTEA_HepaRG_EZR: Life Technologies and Expression Analysis (LTEA) Assay for Ezrin (EZR) using HepaRG (AID 2283491)
# How it was run: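 EZR transcript levels came from Fluidigm qRT-PCR and were normalized to three housekeeping genes after 48 h chemical exposure of HepaRG cells. Dosing used an 8-point half-log series with a 100 uM top concentration in 0.5% DMSO, tested in duplicate; both directions were fitted versus vehicle.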
# [8] = read-out: Cytochrome P450 3A7 (Homo sapiens) (UniProt P24462); test: LTEA_HepaRG_CYP3A7: Life Technologies and Expression Analysis (LTEA) Assay for CYP3A7 using HepaRG (AID 2283492)
# How it was run: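 Human HepaRG liver cells, 48 h post-plating, switched to serum-free induction medium and exposed in duplicate for 48 h. Dosing: 100 uM top, half-log dilutions, 8 points, 0.5% DMSO vehicle. Read-out: CYP3A7 mRNA, gain or loss fitted against DMSO baseline.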
# CYP3A5 (gene 1577) = test: LTEA_HepaRG_CYP3A5: Life Technologies and Expression Analysis (LTEA) Assay for CYP3A5 using HepaRG (AID 2283493)
# How it was run: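 Human HepaRG hepatic cells receive 48 h chemical treatment at eight concentrations (half-log steps from 100 uM) in 0.5% DMSO. Expression of CYP3A5 is quantified by Fluidigm qRT-PCR and normalized to three reference genes.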
# [9] = read-out: Fatty Acid-Binding Protein 1 (FABP1), FABP1 (gene 2168); test: LTEA_HepaRG_FABP1: Life Technologies and Expression Analysis (LTEA) Assay for Fatty Acid-Binding Protein 1 (FABP1) using HepaRG (AID 2283494)
# How it was run: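 Values reflect bidirectional concentration-response fitting of FABP1 mRNA change against 0.5% DMSO controls. Human HepaRG cultures received eight half-log doses (top 100 uM) for 48 h; expression quantified by TaqMan qRT-PCR with housekeeping-gene normalization.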
# [10] = read-out: Cytochrome P450 4A22 (Homo sapiens) (UniProt Q5TCH4); test: LTEA_HepaRG_CYP4A22: Life Technologies and Expression Analysis (LTEA) Assay for Cytochrome P450 4A22 (CYP4A22) using HepaRG (AID 2283495)
# How it was run: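 Readout is CYP4A22 transcript induction or loss, quantified by qRT-PCR and normalized to ACTB, GAPDH and POLR2A. Human HepaRG cells receive test chemicals for 48 h at eight half-log concentrations from 100 uM in 0.5% DMSO.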
# [11] = read-out: Cytochrome P450 7A1 (Homo sapiens) (UniProt P22680); test: LTEA_HepaRG_CYP7A1: Life Technologies and Expression Analysis (LTEA) Assay for Cytochrome P450 7A1 (CYP7A1) using HepaRG (AID 2283496)
# How it was run: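 HepaRG, 48 h exposure, 8-pt half-log series from 100 uM, 0.5% DMSO vehicle, duplicates. Readout: TaqMan qRT-PCR mRNA vs three housekeeping genes; bidirectional curve fit against DMSO baseline.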
# [12] = read-out: Glutathione S-Transferase (GSTA2), GSTA2 (gene 2939); test: LTEA_HepaRG_GSTA2: Life Technologies and Expression Analysis (LTEA) Assay for Glutathione S-Transferase (GSTA2) using HepaRG (AID 2283497)
# How it was run: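 Oxidative-stress marker GSTA2 is quantified by TaqMan qRT-PCR in HepaRG cultures treated 48 h across an eight-point range to 100 uM. Expression is normalized to endogenous controls and compared with 0.5% DMSO vehicle.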
# [13] = read-out: Glutamate-cysteine ligase catalytic (GCLC), GCLC (gene 2729); test: LTEA_HepaRG_GCLC: Life Technologies and Expression Analysis (LTEA) Assay for Glutamate-cysteine ligase catalytic (GCLC) using HepaRG (AID 2283498)
# How it was run: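 Oxidative-stress marker GCLC is measured as mRNA change in human HepaRG liver cells after 48 h chemical treatment in 0.5% DMSO, eight concentrations from 100 uM. Activity is fitted bidirectionally against vehicle.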
# [14] = read-out: growth arrest and DNA damage 45 (GADD45G), GADD45G (gene 10912); test: LTEA_HepaRG_GADD45G: Life Technologies and Expression Analysis (LTEA) Assay for growth arrest and DNA damage 45 (GADD45G) using HepaRG (AID 2283499)
# How it was run: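 Gain or loss of GADD45G mRNA, quantified by TaqMan qRT-PCR against three housekeeping genes, is fitted in both directions relative to 0.5% DMSO. Human HepaRG cultures receive test chemical for 48 h at up to 100 uM.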
# [15] = read-out: Glutamate-cysteine ligase regulatory (GCLM), GCLM (gene 2730); test: LTEA_HepaRG_GCLM: Life Technologies and Expression Analysis (LTEA) Assay for Glutamate-cysteine ligase regulatory (GCLM) using HepaRG (AID 2283500)
# How it was run: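 Endpoint is GCLM transcript level by qRT-PCR, normalized to three housekeeping genes, after 48 h chemical exposure of human HepaRG cells (0.5% DMSO vehicle, top 100 uM, half-log dilutions). Fitting was bidirectional relative to DMSO.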
# Sequence of Cytochrome P450 3A4 (Homo sapiens) (P08684 whole entry, looked up): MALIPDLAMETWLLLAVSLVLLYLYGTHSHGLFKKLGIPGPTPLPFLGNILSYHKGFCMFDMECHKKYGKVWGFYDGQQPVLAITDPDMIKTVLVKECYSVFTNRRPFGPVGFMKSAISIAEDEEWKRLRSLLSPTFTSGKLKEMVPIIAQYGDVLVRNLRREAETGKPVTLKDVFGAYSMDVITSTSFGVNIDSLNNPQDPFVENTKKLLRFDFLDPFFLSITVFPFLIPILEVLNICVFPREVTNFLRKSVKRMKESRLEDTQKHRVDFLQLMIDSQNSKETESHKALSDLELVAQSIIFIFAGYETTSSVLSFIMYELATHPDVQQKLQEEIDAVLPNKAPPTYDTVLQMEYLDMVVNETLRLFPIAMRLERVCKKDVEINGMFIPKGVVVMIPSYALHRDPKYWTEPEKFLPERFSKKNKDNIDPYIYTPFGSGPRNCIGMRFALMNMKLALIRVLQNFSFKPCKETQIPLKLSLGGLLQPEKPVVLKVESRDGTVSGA
# Sequence of Cytochrome P450 2C19 (Homo sapiens) (P33261 whole entry, looked up): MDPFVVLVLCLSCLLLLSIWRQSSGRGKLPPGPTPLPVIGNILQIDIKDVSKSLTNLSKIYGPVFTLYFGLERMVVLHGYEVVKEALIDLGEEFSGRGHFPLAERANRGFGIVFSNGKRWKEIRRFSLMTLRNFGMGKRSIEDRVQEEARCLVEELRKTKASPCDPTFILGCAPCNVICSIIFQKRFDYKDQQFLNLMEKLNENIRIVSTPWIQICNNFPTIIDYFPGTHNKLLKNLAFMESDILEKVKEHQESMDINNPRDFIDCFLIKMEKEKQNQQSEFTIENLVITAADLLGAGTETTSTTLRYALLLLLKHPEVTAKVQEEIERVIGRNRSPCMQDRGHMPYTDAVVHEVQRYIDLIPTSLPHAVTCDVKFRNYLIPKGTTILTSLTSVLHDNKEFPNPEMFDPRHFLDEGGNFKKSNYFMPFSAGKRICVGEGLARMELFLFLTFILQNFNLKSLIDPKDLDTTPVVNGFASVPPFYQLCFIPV
# Sequence of Cytochrome P450 3A7 (Homo sapiens) (P24462 whole entry, looked up): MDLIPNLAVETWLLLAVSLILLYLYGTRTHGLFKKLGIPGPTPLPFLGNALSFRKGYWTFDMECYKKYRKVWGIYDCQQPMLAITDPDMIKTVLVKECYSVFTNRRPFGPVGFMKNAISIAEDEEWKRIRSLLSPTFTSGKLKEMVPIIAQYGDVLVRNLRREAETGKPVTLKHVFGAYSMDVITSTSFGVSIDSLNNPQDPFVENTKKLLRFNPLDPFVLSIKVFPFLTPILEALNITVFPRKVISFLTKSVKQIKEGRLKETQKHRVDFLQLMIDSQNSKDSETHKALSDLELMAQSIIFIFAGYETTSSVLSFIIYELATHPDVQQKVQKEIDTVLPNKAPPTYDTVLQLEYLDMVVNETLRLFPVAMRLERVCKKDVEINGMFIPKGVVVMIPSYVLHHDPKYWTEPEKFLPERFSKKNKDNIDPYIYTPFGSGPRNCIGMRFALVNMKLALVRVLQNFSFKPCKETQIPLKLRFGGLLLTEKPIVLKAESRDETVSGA
smiles,measurement,setting,value
COc1ccc(-c2ccccc2)cc1NNC(=O)OC(C)C,outcome,[1],inactive
same,outcome,[2],inactive
same,outcome,CYP2C8 (gene 1558),inactive
same,outcome,CYP2C9 (gene 1559),inactive
same,outcome,CYP2E1 (gene 1571),inactive
same,outcome,CYP4A11 (gene 1579),inactive
same,outcome,[3],inactive
same,outcome,[4],inactive
same,outcome,[5],inactive
same,outcome,[6],inactive
same,outcome,[7],inactive
same,outcome,[8],inactive
same,outcome,CYP3A5 (gene 1577),inactive
same,outcome,[9],inactive
same,outcome,[10],inactive
same,outcome,[11],inactive
same,outcome,[12],inactive
same,outcome,[13],inactive
same,outcome,[14],inactive
same,outcome,[15],inactive
Cc1cnc(C2=NC(C)(C(C)C)C(=O)N2)c(C(=O)O)c1 (configuration not stated),outcome,[1],inactive
same,outcome,[2],inactive
same,outcome,CYP2C8 (gene 1558),inactive
same,outcome,CYP2C9 (gene 1559),inactive
same,outcome,CYP2E1 (gene 1571),inactive
same,outcome,CYP4A11 (gene 1579),inactive
same,outcome,[3],inactive
same,outcome,[4],inactive
same,outcome,[5],inactive
same,outcome,[6],inactive
same,outcome,[7],inactive
same,outcome,[8],inactive
same,outcome,CYP3A5 (gene 1577),inactive
same,outcome,[9],inactive
same,outcome,[10],inactive
same,outcome,[12],inactive
same,outcome,[13],inactive
same,outcome,[14],inactive
same,outcome,[15],inactive
CCCCOCN(C(=O)CCl)c1c(CC)cccc1CC,AC50,[1],40 µM (active)
same,AC50,[2],50 µM (active)
same,outcome,CYP2C8 (gene 1558),inactive
same,outcome,CYP2C9 (gene 1559),inactive
same,outcome,CYP2E1 (gene 1571),inactive
same,AC50,CYP4A11 (gene 1579),50 µM (active)
same,AC50,[3],27.7 µM (active)
same,outcome,[4],inactive
same,outcome,[5],inactive
same,outcome,[6],inactive
same,outcome,[7],inactive
same,outcome,[8],inactive
same,outcome,CYP3A5 (gene 1577),inactive
same,outcome,[9],inactive
same,outcome,[10],inactive
same,outcome,[11],inactive
same,outcome,[12],inactive
same,outcome,[13],inactive
same,outcome,[14],inactive
same,outcome,[15],inactive
O=C1C2CC=CCC2C(=O)N1SC(Cl)(Cl)Cl (configuration not stated),outcome,[1],inactive
same,outcome,[2],inactive
same,outcome,CYP2C8 (gene 1558),inactive
same,outcome,CYP2C9 (gene 1559),inactive
same,outcome,CYP2E1 (gene 1571),inactive
same,outcome,CYP4A11 (gene 1579),inactive
same,outcome,[3],inactive
same,outcome,[4],inactive
same,outcome,[5],inactive
same,outcome,[6],inactive
same,outcome,[7],inactive
same,outcome,[8],inactive
same,outcome,CYP3A5 (gene 1577),inactive
same,outcome,[9],inactive
same,outcome,[10],inactive
same,outcome,[12],inactive
same,outcome,[13],inactive
same,outcome,[14],inactive
same,outcome,[15],inactive
CCN(CC)C(=O)C(C)Oc1cccc2ccccc12 (configuration not stated),AC50,[1],12 µM (active)
same,AC50,[2],12.6 µM (active)
same,outcome,CYP2C8 (gene 1558),inactive
same,outcome,CYP2C9 (gene 1559),inactive
same,AC50,CYP2E1 (gene 1571),73.5 µM (active)
same,AC50,CYP4A11 (gene 1579),79.1 µM (active)
same,AC50,[3],2.65 µM (active)
same,outcome,[4],inactive
same,outcome,[5],inactive
same,outcome,[6],inactive
same,outcome,[7],inactive
same,AC50,[8],80.2 µM (active)
same,outcome,CYP3A5 (gene 1577),inactive
same,AC50,[9],70.4 µM (active)
same,AC50,[10],78.3 µM (active)
same,outcome,[12],inactive
same,outcome,[14],inactive
same,outcome,[15],inactive
CC1(C)CCC(=Cc2ccc(Cl)cc2)C1(O)Cn1cncn1 (configuration not stated),AC50,[1],2.72 µM (active)
same,AC50,[2],5.03 µM (active)
same,AC50,CYP2C8 (gene 1558),12.6 µM (active)
same,outcome,CYP2C9 (gene 1559),inactive
same,AC50,CYP2E1 (gene 1571),27.1 µM (active)
same,AC50,CYP4A11 (gene 1579),27.8 µM (active)
same,outcome,[4],inactive
same,outcome,[5],inactive
same,outcome,[6],inactive
same,outcome,[7],inactive
same,outcome,CYP3A5 (gene 1577),inactive
same,AC50,[10],14.6 µM (active)
same,outcome,[12],inactive
same,outcome,[13],inactive
same,outcome,[14],inactive
same,outcome,[15],inactive
